Measurements as given in the supplement of paper PMC9023506.
Counter-ions that a name gives are not always drawn.

test system: Danio rerio larvae (5 dpf); assay: excitability to 1-s acoustic pulses, difference vs DMSO (percentage points (treated minus DMSO)); higher = more of the behaviour than the DMSO vehicle control; conditions: 10 µM; exposure time: 3 h pre-incubation + 3 h imaging
Description: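 5-dpf wild-type zebrafish larvae were imaged in 96-well plates. They were treated with 190 Tocris FDA-approved drugs at 10 µM (1 µl/ml DMSO) for 3 h before and 3 h during imaging at 28.5 °C, 48 larvae per drug. Automated image analysis gave % time moving and optomotor responses. Values are drug group mean minus DMSO vehicle mean (n=844), in percentage points, for 10 behaviours.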

| SMILES | excitability to 1-s acoustic pulses |
| --- | --- |
| CCOc1ccccc1OCCN[C@H](C)Cc1ccc(OC)c(S(N)(=O)=O)c1 [Tamsulosin hydrochloride] | 14.9 |
| CCCN(CCC)S(=O)(=O)c1ccc(C(=O)O)cc1 [Probenecid] | 4.8 |
| Cc1cn([C@H]2C=C[C@@H](CO)O2)c(=O)[nH]c1=O [Stavudine] | 3.23 |
| CCOC(=O)[C@H](CCc1ccccc1)N[C@H]1CCc2ccccc2N(CC(=O)O)C1=O [Benazepril hydrochloride] | 0.498 |
| OCc1cc(C(O)CNCCCCCCOCCCCc2ccccc2)ccc1O (stereo not given) [Salmeterol xinafoate] | 12.3 |
| COc1cc(Nc2c(C#N)cnc3cc(OCCCN4CCN(C)CC4)c(OC)cc23)c(Cl)cc1Cl [Bosutinib] | 6.48 |
| Cc1nc(Nc2ncc(C(=O)Nc3c(C)cccc3Cl)s2)cc(N2CCN(CCO)CC2)n1 [Dasatinib] | 16.9 |
| CC(c1cc2ccccc2s1)N(O)C(N)=O (stereo not given) [Zileuton] | 4.34 |
| COc1ccc(Cl)cc1C(=O)NCCc1ccc(S(=O)(=O)NC(=O)NC2CCCCC2)cc1 [Glibenclamide] | -0.0554 |
| CC(C)N(CCCCOCC(=O)NS(C)(=O)=O)c1cnc(-c2ccccc2)c(-c2ccccc2)n1 [Selexipag] | 5.77 |
| CN(CCOc1ccc(CC2SC(=O)NC2=O)cc1)c1ccccn1 (stereo not given) [Rosiglitazone] | 15 |
| CC[C@H]1OC(=O)[C@H](C)[C@@H](O[C@H]2C[C@@](C)(OC)[C@@H](O)[C@H](C)O2)[C@H](C)[C@@H](O[C@@H]2O[C@H](C)C[C@H](N(C)C)[C@H]2O)[C@](C)(O)C[C@@H](C)CN(C)[C@H](C)[C@@H](O)[C@]1(C)O [Azithromycin] | 13 |
| COc1ccccc1OCCNCC(O)COc1cccc2[nH]c3ccccc3c12 (stereo not given) [Carvedilol] | 21 |
| CN(C)CC/C=C1/c2ccccc2COc2ccc(CC(=O)O)cc21 [Olopatadine hydrochloride] | 3.92 |
| CCC(=O)O[C@]1(C(=O)SCF)[C@H](C)C[C@H]2[C@@H]3C[C@H](F)C4=CC(=O)C=C[C@]4(C)[C@@]3(F)[C@@H](O)C[C@@]21C [Fluticasone propionate] | 1.18 |
| CCCCC(=O)N(Cc1ccc(-c2ccccc2-c2nnn[nH]2)cc1)[C@H](C(=O)O)C(C)C [Valsartan] | -1.54 |
| Nc1nc(NC2CC2)c2ncn([C@H]3C=C[C@@H](CO)C3)c2n1 [Abacavir hemisulfate] | -1.97 |
| CN[C@H]1CC[C@@H](c2ccc(Cl)c(Cl)c2)c2ccccc21 [Sertraline hydrochloride] | 8.5 |
| CC(C)[C@H]1CC[C@H](C(=O)N[C@H](Cc2ccccc2)C(=O)O)CC1 [Nateglinide] | 1.64 |
| O=c1[nH]c(=O)n([C@H]2C[C@H](O)[C@@H](CO)O2)cc1C(F)(F)F [Trifluorothymidine] | 2.88 |

| SMILES | excitability to 1-s acoustic pulses |
| --- | --- |
| COc1cc([C@@H]2c3cc4c(cc3[C@@H](O[C@@H]3O[C@@H]5CO[C@@H](C)O[C@H]5[C@H](O)[C@H]3O)[C@H]3COC(=O)[C@H]23)OCO4)cc(OC)c1O [Etoposide] | 9.69 |
| CC(C)COCC(CN(Cc1ccccc1)c1ccccc1)N1CCCC1 (stereo not given) [Bepridil hydrochloride] | 15 |
| C[C@H]1C[C@@H]2[C@H]([C@@H](O)C[C@@]3(C)[C@H]2CC[C@]3(O)C(=O)CO)[C@@]2(C)C=CC(=O)C=C12 [Methylprednisolone] | 0.503 |
| CNCc1ccc(-c2[nH]c3cc(F)cc4c3c2CCNC4=O)cc1 [Rucaparib camsylate] | 12.5 |
| OC(c1cc(C(F)(F)F)nc2c(C(F)(F)F)cccc12)C1CCCCN1 (stereo not given) [Mefloquine hydrochloride] | 14 |
| C[C@]12CC[C@@H]3c4ccc(O)cc4C[C@@H](CCCCCCCCC[S+]([O-])CCCC(F)(F)C(F)(F)F)[C@H]3[C@@H]1CC[C@@H]2O (stereo not given in full) | 2.14 |
| Cc1ccc(NC(=O)c2ccc(CN3CCN(C)CC3)cc2)cc1Nc1nccc(-c2cccnc2)n1 [Imatinib mesylate] | 12.7 |
| CC(=O)O[C@]1(C(C)=O)CC[C@H]2[C@@H]3C=C(C)C4=CC(=O)CC[C@]4(C)[C@H]3CC[C@@]21C [Megestrol Acetate] | 14.4 |
| Cc1ccc(O)c([C@H](CCN(C(C)C)C(C)C)c2ccccc2)c1 [Tolterodine L-tartrate] | 7.2 |
| CC[C@H](C)C(=O)O[C@H]1C[C@@H](C)C=C2C=C[C@H](C)[C@H](CC[C@@H]3C[C@@H](O)CC(=O)O3)[C@H]21 [Lovastatin] | 12.6 |
| Nc1nc(Cl)nc2c1ncn2[C@@H]1O[C@H](CO)[C@@H](O)[C@@H]1F [Clofarabine] | 2.22 |
| Cc1cccc(CN2CCN(C(c3ccccc3)c3ccc(Cl)cc3)CC2)c1 (stereo not given) [Meclizine dihydrochloride] | 9.5 |
| NS(=O)(=O)c1cc(C(=O)O)c(NCc2ccco2)cc1Cl [Furosemide] | 0.211 |
| CCCCCCCCc1ccc(CCC(N)(CO)CO)cc1 | 14.4 |
| N#Cc1ccc(C(c2ccc(C#N)cc2)n2cncn2)cc1 [Letrozole] | -0.518 |
| C/C(O)=C(\C#N)C(=O)Nc1ccc(C(F)(F)F)cc1 [Teriflunomide] | 10.6 |
| C=C1[C@H](CO)[C@@H](O)C[C@@H]1n1cnc2c(=O)[nH]c(N)nc21 [Entecavir] | -3.18 |
| COC(=O)C1=C(C)NC(C)=C(C(=O)OC(C)C)C1c1cccc2nonc12 (stereo not given) [Isradipine] | 19.8 |
| O=C(Nc1c(Cl)cncc1Cl)c1ccc(OC(F)F)c(OCC2CC2)c1 [Roflumilast] | 16.7 |
| Cc1ccc(-c2cc(C(F)(F)F)nn2-c2ccc(S(N)(=O)=O)cc2)cc1 [Celecoxib] | 6.46 |
